Shown are actives, neighbours in structure and some others; about 2.8% of the full set was active somewhere.
PME-1 primary = PME-1 (human) inhibition. Q9Y570. inhibition, % at 5.9 µM. recombinant PME-1, FP-Rh probe fluorescence polarization. AID 2130. hit rate 0.53% among 320,000;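 active = inhibition above the campaign mean of all compounds plus 3 SD, cut at about 26% in these data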;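 also: competitive labeling of PME-1 active site by serine hydrolase directed probe; 0% = PME-1 with DMSO and 100% = wells lacking PME-1 enzyme; inhibitors block probe labeling so polarization falls and inhibition rises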
pPAFAH FP inh = inhibitors of human plasma PAF acetylhydrolase (pPAFAH); hit rate 1.5% among 330,000; Q13093; AID 463082; recombinant pPAFAH, FP-rhodamine probe fluorescence polarization; inhibition, % at 3.39 µM;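 active = inhibition above the mean inhibition across the screen plus 3 SD, cut at about 25% in these data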;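 also: inhibitors block binding of the rhodamine activity-based probe so polarization drops; 0% = enzyme with DMSO and 100% = wells lacking pPAFAH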
Target sequence (Q13093 whole entry, looked up): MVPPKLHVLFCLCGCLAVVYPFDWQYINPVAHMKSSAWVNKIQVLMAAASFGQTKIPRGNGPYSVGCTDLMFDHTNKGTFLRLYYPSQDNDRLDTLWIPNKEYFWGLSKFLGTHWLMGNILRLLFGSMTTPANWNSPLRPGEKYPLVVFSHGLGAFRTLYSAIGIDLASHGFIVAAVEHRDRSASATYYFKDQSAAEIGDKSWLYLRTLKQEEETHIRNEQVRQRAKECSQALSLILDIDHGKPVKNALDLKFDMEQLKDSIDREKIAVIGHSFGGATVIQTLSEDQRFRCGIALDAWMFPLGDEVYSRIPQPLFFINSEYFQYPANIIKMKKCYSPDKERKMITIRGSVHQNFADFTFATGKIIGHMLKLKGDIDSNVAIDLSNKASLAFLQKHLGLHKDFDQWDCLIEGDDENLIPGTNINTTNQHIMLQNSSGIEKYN
PAFAH1B3 FP inh = inhibitors of human PAFAH1B3; recombinant PAFAH1B3, FP-rhodamine probe, fluorescence polarization; hit rate 0.28% among 340,000; Q15102; inhibition, % at 3.39 µM;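 active = inhibition above the screen-wide average of all tested compounds plus 3 SD, cut at about 25% in these data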;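 also: 0% = enzyme with DMSO only and 100% = wells lacking PAFAH1B3 protein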
Target sequence (Q15102 whole entry, looked up): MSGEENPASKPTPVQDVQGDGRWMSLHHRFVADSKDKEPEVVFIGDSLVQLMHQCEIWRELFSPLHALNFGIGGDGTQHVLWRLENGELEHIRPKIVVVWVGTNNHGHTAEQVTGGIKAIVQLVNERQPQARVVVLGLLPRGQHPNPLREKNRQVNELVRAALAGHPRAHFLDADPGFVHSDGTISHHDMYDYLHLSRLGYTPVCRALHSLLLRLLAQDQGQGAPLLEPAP
PAFAH2 FP inh = inhibitors of human PAFAH2 | Q99487 | recombinant PAFAH2, FP-rhodamine activity probe, fluorescence polarization | inhibition, % at 3.39 µM | hit rate 0.99% among 340,000 | AID 492956;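 active = inhibition above the mean over all tested compounds plus 3 SD, cut at about 30% in these data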;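 also: inhibitors block probe labeling of enzyme so polarization drops; 0% = enzyme with DMSO and 100% = wells lacking PAFAH2 protein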
PAFAH1B2 inh = inhibitors of human PAFAH1B2. recombinant PAFAH1B2, FP-rhodamine activity probe, fluorescence polarization. hit rate 1.2% among 340,000. inhibition, % at 3.39 µM. P68402;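 active = inhibition above the mean of all tested compounds plus 3 SD, cut at about 24% in these data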;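 also: 0% = enzyme with DMSO and 100% = wells lacking PAFAH1B2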
Fam108B counter = blocks mouse Fam108B hydrolase in RBBP9 counter-screen | recombinant Fam108B, FP-Rh probe fluorescence polarization | inhibition, % at 9.51 µM | hit rate 0.33% among 300,000 | AID 1947;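 active = inhibition above the screen mean inhibition plus 3 SD, computed separately per campaign, cut at about 18% in these data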;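 also: inhibitors lower polarization as less probe binds the enzyme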
Starred values were filed as active, the others as inactive; / = no result given.

SMILES	PME-1 primary	pPAFAH FP inh	PAFAH1B3 FP inh	PAFAH2 FP inh	PAFAH1B2 inh	Fam108B counter
Cc1ccccc1NS(=O)(=O)c1ccc(NC(=O)CSCc2ccc(Br)cc2)cc1	-59.4	25.8*	-37.0	-41.1	-15.7	-50.4
CCOC(=O)N1CCN(C(=O)c2ccccc2NC(=O)COc2ccccc2)CC1	7.2	3.2	-1.4	-4.0	49.2*	-3.7
CCNS(=O)(=O)c1ccc(Br)c(C(=O)OC(C)C(=O)NCC2CCCCC2)c1 (stereo not drawn)	4.4	2.9	-5.5	10.4	3.8	/
Nc1ccc(N=Nc2ccccc2)c(N)n1	5.2	1.8	8.8	0.7	-0.6	2.6
N#Cc1c(Cl)cccc1Oc1ccc(S(=O)(=O)Nc2ccccc2)cc1	21.9	25.5*	/	/	/	-2.4
COC(=O)c1c(NC(=O)/C=C/C(=O)O)sc(C)c1-c1ccc(C(C)C)cc1	-9.7	19.9	1.0	1.7	-4.9	-4.1
CCc1cccc(C)c1NC(=O)C1CCN(C(=O)c2ccc([N+](=O)[O-])cc2)CC1	-2.8	-1.3	6.1	2.8	1.8	-0.7
COc1cccc(CN(C)C(=O)COc2ccc(C(=O)c3ccc(Cl)cc3)cc2)c1OC	5.1	28.2*	-2.1	4.7	2.4	-2.4
CN(C)C(=O)c1cc(C(=O)c2ccccc2C(F)(F)F)c[nH]1	-2.8	4.4	0.6	2.9	-3.6	0.5
Cc1ccc(NC(=O)O/N=C/c2ccc(Br)cc2)cc1	-11.0	7.7	3.6	-2.9	57.5*	-2.5
O=C(COC(=O)Cc1ccsc1)Nc1ccc(F)cc1Cl	-3.3	28.7*	4.1	-3.6	-1.9	/
CC1CCN(S(=O)(=O)c2ccc3c(c2)CCN3C(=O)CCC(=O)O)CC1	0.9	2.3	10.7	0.9	26.4*	0.5
CCOC(=O)c1c(-c2ccccc2)csc1NC(=O)/C(C#N)=C/c1ccc(OC)c(OC)c1	5.1	16.8	-3.0	-6.6	-0.3	-2.4
COCCNC(=O)C(Cc1c[nH]c2ccccc12)NC(=O)OCc1ccccc1 (stereo not drawn)	4.0	6.0	10.3	1.4	1.1	-0.5
S=c1[nH]c(-c2ccccc2)cn1/N=C/c1ccccc1Br	9.8	14.0	4.1	-4.5	4.7	6.0
CSc1ccccc1OCc1cc(C(=O)N2CCC[C@H]2C(N)=O)no1	-3.0	4.6	3.0	1.9	5.9	-1.0
O=C(O)c1ccccc1/C=N/NC(=O)c1cc(-c2ccco2)nc2ccccc12	-0.7	32.0*	14.5	19.3	1.1	9.6
O=S(=O)(c1ccc(N2CCN(CCO)CC2)nc1)N1CCOCC1	7.2	-3.4	6.8	2.2	-3.8	7.8
O=C(NC1=C(Nc2ccc(Cl)cc2)C(=O)c2ccccc2C1=O)c1ccccc1	-2.7	4.8	14.7	7.8	7.2	-0.6
COc1ccc(C)cc1NC(=O)Cn1c(=O)oc2ccccc21	-5.1	5.9	1.7	0.3	4.7	2.1
COc1ccc(C2c3ccc(O)cc3Oc3ncn(Cc4ccccc4)c(=N)c32)cc1OC (stereo not drawn)	-0.5	-3.9	32.4*	46.2*	32.0*	-1.4
O=C(NCCc1ccc(Cl)cc1)c1cc2ccccn2n1	0.6	0.0	6.2	1.2	30.0*	-0.9
COc1cc2c(cc1OC)CN(CC(=O)Nc1ccc(Cl)c(S(=O)(=O)N(C)C)c1)CC2	39.8*	3.3	1.5	-2.2	-0.4	-3.0
COc1cc(/C=N/N(c2ccccc2)c2ccccc2)ccc1O	9.3	26.5*	12.4	-1.3	6.0	-1.4
O=C(CSc1ccc(F)cc1)NC(=O)NCc1ccccc1	3.1	5.8	4.8	8.3	28.0*	2.2
SMILES	PME-1 primary	pPAFAH FP inh	PAFAH1B3 FP inh	PAFAH2 FP inh	PAFAH1B2 inh	Fam108B counter
Cc1ccccc1/C=N/Nc1nc2ccccc2[nH]1	-40.5	7.1	1.2	0.7	5.2	5.3
O=c1c(Cc2ccc(Cl)cc2Cl)c(O)ccn1Cc1ccc(Cl)cc1	-7.5	4.9	1.1	3.9	27.8*	-0.1
O=Nc1c(O)[nH]c2c(F)cccc12	17.0	3.5	19.7	5.1	6.9	11.8
O=C(Nc1c2c(nn1-c1ccc(F)cc1)CS(=O)C2)c1ccc(S(=O)(=O)N2CCOCC2)cc1 (stereo not drawn)	-5.0	-3.9	4.9	3.0	25.6*	-5.2
COc1ccc(NS(=O)(=O)c2cccc(C(=O)NNC(=O)CNC(=O)c3ccccc3)c2)cc1	3.7	27.9*	4.9	-1.3	-2.3	-2.3
O=C(NCc1ccccc1)C1(c2cccc(F)c2)CCCC1	-4.1	-4.5	6.9	9.7	26.2*	0.8
COc1ccccc1CN1CC(C(=O)N2CCOCC2)CCC1=O (stereo not drawn)	4.0	-4.3	-2.0	-8.2	6.1	4.8
Fc1cc(F)c2nc(Nc3nc4cc5c(cc4s3)OCO5)sc2c1	48.6*	7.4	22.3	-19.2	9.9	13.2
NC(=O)COC(=O)C12CC3CC(CC(O)(C3)C1)C2	-4.9	3.9	5.3	8.9	2.9	4.5
Cc1oc2cc(Br)c(O)c(Br)c2c1-c1ccccc1	5.6	17.3	-3.6	71.9*	16.1	-2.2
Cc1cccc(NC(=O)CSc2nnc(-c3ccco3)c(-c3ccco3)n2)c1	/	/	10.0	24.8	7.1	/
O=S(=O)(Nc1cccc(-c2cn3ccsc3n2)c1)c1ccc(F)cc1	0.7	32.2*	14.3	4.7	7.2	-0.6
CC12CCC(=O)N1C(C(=O)N1CCN(S(=O)(=O)c3cccc(C(F)(F)F)c3)CC1)CS2 (stereo not drawn)	3.5	2.7	1.8	-2.3	0.6	1.5
O=C(CN1CCC(NC(=O)C2CC2)CC1)Nc1cccc(F)c1	-0.8	-1.9	5.9	-6.8	2.9	3.0
CCN(c1ccc(NC(=O)COC(=O)/C=C/c2ccco2)cc1)C(C)C	/	10.1	15.3	23.1	5.9	/
Cn1nccc1C(=O)NC1CC(C)(C)Cc2c1cnn2-c1ccc(F)cc1 (stereo not drawn)	9.3	4.7	11.4	3.6	-0.7	7.6
O=S(=O)(/N=S1\CC=CCN1S(=O)(=O)c1ccccc1)c1ccccc1 (stereo not drawn)	/	/	4.4	7.8	7.1	/
Cc1ccsc1C(=O)OCC(=O)Nc1ccc(Cl)cc1C(F)(F)F	-1.6	32.6*	1.1	51.1*	2.7	0.0
COc1ccc(CCNC(=O)c2nnc(Cc3ccc(Cl)cc3)o2)cc1OC	3.3	28.0*	8.5	-6.3	-7.9	3.8
O=C(O)c1cc(-c2ccco2)nc2cc3ccccc3cc12	-4.9	25.2*	14.9	3.5	4.5	1.0
Oc1ccccc1C1NN=C(c2ccccc2)S1 (stereo not drawn)	-5.1	-2.6	-1.4	49.5*	5.6	-0.1
CC1=CC(=O)C=C/C1=C(/c1ccc(O)cc1C)c1ccccc1S(=O)(=O)O	-1.9	16.6	2.4	-0.9	26.3*	/
CCCCCn1c(=O)c(C(=O)c2ccccc2)nc2ccccc21	1.2	0.3	5.2	-1.5	2.2	2.5
O=C1NC2(CCCCC2)OC12CCCCC2	/	/	-1.1	0.6	11.7	/

Source: PubChem (The Scripps Research Institute Molecular Screening Center)
